Most compounds without a hit are left out; they make up all but 7.4% or so of the library.
SMN2 splice enh = qHTS Assay for Enhancers of SMN2 Splice Variant Expression | HEK293 SMN2-luciferase splicing reporter, luminescence, 30-36 h | Potency, µM (highest dose often 46.1 µM), inactives show at the top dose activity change, positive = activation, usual class: activators | 210,000 tested, 2.8% active; note: % of control where 0% means no effect; nearly all actives have a fitted effect of over 55% in size
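HEK293 cells carry an SMN2 […]–luciferase reporter in which exon 7 inclusion puts luciferase in frame. Cells were plated 10-12 h before compound addition, then incubated 30-36 h at 37C. ONE-Glo luminescence was read; sodium butyrate at 4.5 mM final served as control.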
NPC1 prom act = qHTS Assay for NPC1 Promoter Activators; AID 485313, 2010; 320,000 tested, 2.4% active; Huh7 NPC1 promoter luciferase reporter, 24 h; Potency, µM (doses to about 9.22 µM), for inactives: at the top dose activation, hits mostly activators; note: % of control where 0% means no effect; nearly all actives have a fitted effect of over 60% in size
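Stable NPC1-promoter luciferase Huh7 line; cpd (DMSO) 24 h, 37 °C, 5% CO2; Amplite luciferase reagent 10 min RT; luminescence readout. qHTS format.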
ELG1 genotoxic = qHTS screen for small molecules that induce genotoxicity in human embryonic kidney (HEK293T) cells expressing luciferase-tagged ELG1 | HEK293T ELG1-luciferase reporter, luminescence, 16 h | Potency, µM (top dose mostly 46 µM), inactives show top-dose activity change, positive = activation, most hits filed as activators | 330,000 tested, 1.3% active | AID 504466, 2011; note: % of control where 0% means no effect; nearly all actives have a fitted effect of over 60% in size
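ELG1-luciferase HEK293T cells, 2,000/well; compound pinned in; 16 hr, 37 °C, 5% CO2; ONE-Glo, 30 min RT; luminescence on CCD imager.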
Rab9 prom act = qHTS Assay for Rab9 Promoter Activators; Huh7 Rab9 promoter-luciferase reporter, luminescence, 24 h; Potency, µM (highest dose often 9.22 µM), inactives show at the highest dose activation, negative = inhibition, hits mostly activators; 320,000 tested, 2.8% active; AID 485297, 2010; note: % of control where 0% means no effect; nearly all actives have a fitted effect of over 60% in size
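Huh7 cells stably carrying a Rab9 promoter-luciferase reporter, 1500 cells per well in OP-MEM I with 10% FBS, treated with compound 24 hours at 37C. Luciferase activity read by luminescence after 10 minutes with Amplite reagent.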
FLuc counter = qHTS profiling assay for firefly luciferase inhibitor/activator using purifed enzyme and Km concentrations of substrates (counterscreen for miR-21 project); purified FLuc, Km substrates, luminescence inhibition; Potency, µM (highest dose often 57.5 µM), for the others: top-dose activity change, negative = inhibition, usual class: inhibitors; AID 588342, 2011; 360,000 tested, 6.9% active;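 note: plate controls were vehicle for no effect and reference inhibitor for full effect; nearly all actives have a fitted effect of over 55% in size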
Target sequence (P08659 whole entry, looked up): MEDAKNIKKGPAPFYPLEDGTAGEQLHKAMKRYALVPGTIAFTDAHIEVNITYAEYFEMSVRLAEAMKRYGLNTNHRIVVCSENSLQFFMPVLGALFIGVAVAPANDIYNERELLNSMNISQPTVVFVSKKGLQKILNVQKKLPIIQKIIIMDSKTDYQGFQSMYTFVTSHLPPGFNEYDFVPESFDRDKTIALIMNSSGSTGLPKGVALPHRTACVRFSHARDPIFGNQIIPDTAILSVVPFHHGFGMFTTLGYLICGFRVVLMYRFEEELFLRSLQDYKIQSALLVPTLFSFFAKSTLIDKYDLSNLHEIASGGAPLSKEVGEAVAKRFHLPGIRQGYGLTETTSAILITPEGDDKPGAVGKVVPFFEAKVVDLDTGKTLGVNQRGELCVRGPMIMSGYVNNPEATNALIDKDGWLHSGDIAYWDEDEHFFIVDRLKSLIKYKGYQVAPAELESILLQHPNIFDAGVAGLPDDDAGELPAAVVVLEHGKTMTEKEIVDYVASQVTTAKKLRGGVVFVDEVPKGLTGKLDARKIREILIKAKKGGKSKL
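Purified P. pyralis luciferase (10nM final) with 10uM D-luciferin and 10uM ATP (Km levels) in 50mM Tris acetate pH 7.5, 10mM Mg acetate, 0.01% Tween-20, 0.05% BSA; qHTS 6-point titration, ~60 µM downward; luminescence read.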
* = called active by the depositor; ? = inconclusive; / = no result given; [ ] = remark or other dose. Calls come from the whole dose curve; as a rule, active = well fitted curve in the direction sought with a large enough effect; inconclusive = small, poorly fitted or top-dose-only effect, or another doubt; inactive = no such curve, though single readings can be large; an effect the other way counts as inactive or inconclusive. Potency is the fitted concentration of half-maximal effect.

SMILES | SMN2 splice enh | NPC1 prom act | ELG1 genotoxic | Rab9 prom act | FLuc counter
COc1cccc(/C=N/Nc2nn3cnnc3c3ccccc23)c1O | -18.8% | -16.3% | -0.1% | -22.1% | -5.9%
COCCOC(=O)c1c(-c2ccccc2)c(-c2ccccc2)nn(C)c1=O | -11.4% | / | / | / | -1.6%
COCCn1c(C)cc(O)c(C(c2ccccc2)N2CCN(c3ccccc3)CC2)c1=O (stereo not given) | / | / | / | / | -4.5%
O=C(NCCc1ccc(Cl)cc1)c1ccc(Cn2c(=O)c3cccn3c3cccnc32)cc1 | / | / | / | / | -7.1%
O=C(Cc1ccc(Cl)cc1)Nc1ccc2oc(-c3ccccc3)nc2c1 | -3.9% | / | / | / | 0.1%
COc1cc(C(=O)Nc2ccccn2)cc(OC)c1OC | 6.6% | -3.6% | 8.3% | 2.0% | -0.7%
Cc1ccc2nc(-c3cccc(S(=O)(=O)N(C)C)c3)cn2c1 | 16.3% | ? | 12.3% | 3.16µM* | ?
O=C(NC(=S)Nc1ccc(N2CCOCC2)cc1)c1ccc2c(c1)OCCO2 | -61.0% | 14.0% | -1.0% | 4.0% | ?
CC1(C)CC(=O)C2=C(C1)N(CCN1CCOCC1)C1=C(C(=O)CC(C)(C)C1)C2c1ccc(Cl)c([N+](=O)[O-])c1 | -6.2% | -4.8% | -1.2% | -1.7% | -1.6%
CN(C(=O)c1ccncc1)c1nnc(-c2cccnc2)s1 | / | 2.1% | ? | 2.0% | 2.6%
O=C(Nc1ccc2c(c1)OCCO2)c1ccccc1F | 12.6µM* | 0.794µM* | 1.84µM* | 0.562µM* | 3.38µM*
C=CC[C@@H](C(=O)O)c1ccccc1 | 3.2%[9.22 µM] | / | / | / | /
CCn1c(SCC(=O)Nc2ccc3c(c2)OCCO3)nnc1-c1cccnc1 | / | 3.1% | 2.1% | 16.0% | 23.9µM*
Clc1ccccc1-c1nnc2sc(-c3ccc4c(c3)OCO4)nn12 | ? | -4.0% | ? | 14.3% | ?
CC(=O)c1cc(-c2ccc(F)cc2)n(CCC(=O)NCc2ccc(C)cc2)c1C | / | / | / | / | -6.8%
COc1cccc(C=Nc2ccc3c(c2)CCC3)c1O | / | -5.5% | 6.3% | -1.3% | 2.69µM*
Cc1cccc(CSc2nc3c(cc2C#N)CCC3)c1 | 25.0% | -0.2% | 12.6% | 1.9% | -1.8%
Cc1cc(OCc2cc(C(=O)N(C)CCc3cnn(C)c3)no2)cc(C)c1Cl | / | 2.82µM* | ? | 3.16µM* | 8.49µM*
CCc1ccc(-n2nc(CO)c(C(=O)NC)n2)cc1 | ? | / | / | / | 15.1µM*
CCOc1ccc(C2C=C(c3ccccc3)Nc3nnnn32)cc1 (stereo not given) | 13.7% | 2.82µM* | ? | 1.58µM* | -0.3%
COc1ccc(CCn2nnnc2C2(c3ccc(C)cc3)CC2)cc1 | / | -1.9%[46.1 µM] | / | -11.2%[46.1 µM] | /
CC(=O)c1ccc(NS(=O)(=O)c2ccc(N/C=C/C(=O)c3ccc(F)cc3)cc2)cc1 | / | 4.9% | 0.8% | 7.2% | ?
CCN1CCN(C(c2cccc(OC)c2)c2c(O)cc(C)n(Cc3ccco3)c2=O)CC1 (stereo not given) | / | / | / | / | -4.7%
Cc1ccc(-n2c(C)cc(C(=O)Cn3nc(C(=O)O)c4ccccc4c3=O)c2C)cc1 | / | 0.3% | 3.9% | 8.3% | 5.36µM*
COc1ccc(CNc2nccs2)cc1OC | / | 0.4% | 0.5% | -3.9% | 10.4%
SMILES | SMN2 splice enh | NPC1 prom act | ELG1 genotoxic | Rab9 prom act | FLuc counter
Cc1cccc(N2CCN(C(=O)Cn3nc(C)c4sc5ccccc5c4c3=O)CC2)c1C | / | / | / | / | 2.8%
N/C(=N\OC(=O)Cc1cccs1)c1ccc(Br)cc1 | 2.0% | -1.7% | ? | 15.9% | 19µM*
CCOC(=O)c1c(C)oc2cc(Cl)c(O)c(CN(C)C)c12 | / | 1.6% | ? | -6.6% | 15.1µM*
O=S(=O)(c1ccc(N=C2NN=C(c3cc(F)ccc3F)CS2)cc1)N1CCOCC1 | / | -10.7% | -8.1% | -18.3% | -8.7%
CCC(=O)Nc1ccc(-c2cc3ccccc3oc2=O)cc1 | 8.91µM* | ? | 3.66µM* | ? | 7.57µM*
Cc1ccc(-c2noc(-c3ccccc3C(=O)N3CCN(C)CC3)n2)cc1 | -4.0% | 0.2% | ? | 14.9% | ?
CCOC(=O)c1c(C)[nH]c(C)c1S(=O)(=O)N1CCCC(C(=O)Nc2ccc(OC)c(OC)c2)C1 (stereo not given) | / | / | / | / | 2.8%
Oc1cc2c(cc1O)C(c1ccccc1)CNCC2 (stereo not given) | 8.9% | 0.3%[46.1 µM] | / | 1.4%[46.1 µM] | /
C/C=C\C=C/C(=O)Nc1cccc(C2=NOC3(C2)C[C@H](C(N)=O)N(C(=O)c2ccc(OC)cc2)C3)c1 (stereo not given in full) | / | 1.6% | 5.0% | -2.0% | 15.1µM*
O=C(c1ccc2c(c1)N(Cc1cccc(Cl)c1)C(=O)c1ccccc1S2=O)N1CCN(c2cccc(C(F)(F)F)c2)CC1 (stereo not given) | / | / | / | / | -0.2%
COc1ccc(-n2c(C)cc(C(=O)Cn3nnc4ccccc4c3=O)c2C)cc1 | -3.3% | 23.1% | -2.0% | ? | 12µM*
O=C(COCc1cc(-c2ccc(F)cc2)on1)Nc1cccc(C(F)(F)F)c1 | 11.0% | / | / | / | -23.0%
COc1cc(C(=O)Oc2ccccc2/C=N/NC(=O)c2ccc(Cl)cc2)cc(OC)c1OC | -100.7% | 0.3% | ? | -23.6% | 6.75µM*
O=C(CSc1nnc(NC(=O)c2cccc(F)c2)s1)NC1CCCC1 | / | 17.1% | 16.1% | 18.4% | 6.01µM*
O=C(Cc1ccccc1)O/N=C1\CCCc2ccccc21 | 15.9% | -2.6% | 1.8% | 0.4% | 15.1µM*
COc1ccc(C2CC2/C(C)=N/OC(=O)c2cccs2)cc1 (stereo not given) | 11.1% | 0.4% | 1.3% | -0.3% | 23.9µM*
N=C1C2=C3Sc4ccccc4N3CCCC2=NN1c1cccc(S(=O)(=O)O)c1 | / | -3.7% | -0.7% | -2.0% | 19µM*
Cc1noc(Cn2c(=O)c3ccccc3n(CC(=O)Nc3cccc(Cl)c3C)c2=O)n1 | / | / | / | / | -2.7%
O=C(CSc1cn(Cc2ccccc2)c2ccccc12)Nc1nccs1 | ? | 3.16µM* | 4.61µM* | 2.51µM* | 0.849µM*
COc1ccc(N2CSC3=C(C#N)C(c4cc(OC)c(OC)cc4OC)CC(=O)N3C2)c(OC)c1 (stereo not given) | -8.1% | 0.8% | 4.8% | 0.4% | ?
N/C(=N\OC(=O)c1cccc([N+](=O)[O-])c1)c1ccccn1 | 14.1µM* | ? | -16.3% | 3.55µM* | 5.36µM*
CCOc1ccc(NC(=O)Cn2c(=O)c(CNc3ccc(CC)cc3)cc3cc4c(cc32)OCO4)cc1 | / | / | / | / | 3.6%
c1ccc2c(N3CCNCC3)nc(-c3ccoc3)nc2c1 | 0.8% | / | / | / | /
CC(=Nc1ccccc1O)c1sc2ccccc2c1O | / | 5.7% | ? | ? | 9.53µM*
Cc1ccc(N2Cc3ccccc3C2=S)cc1 | 11.2µM* | 2.82µM* | -9.5% | 2.51µM* | 4.78µM*
SMILES | SMN2 splice enh | NPC1 prom act | ELG1 genotoxic | Rab9 prom act | FLuc counter
CCC(C(=O)OCc1cc(=O)n2nc(C)sc2n1)c1ccccc1 (stereo not given) | / | / | / | / | -5.4%
COc1ccccc1-c1sc2cc3c(cc2c1C#CC1(O)CCCCC1)OCO3 | / | 7.9% | -2.3% | -1.9% | -2.5%
COc1cccc(-c2cc(C(=O)Nc3ccccc3SC)no2)c1 | 16.4% | ? | ? | ? | 7.57µM*
O=C(COC(=O)C12CC3CC(CC(C3)C1)C2)Nc1ccccc1F | -6.1% | -0.1% | 4.7% | 1.9% | 10.7µM*
COc1cccc(-c2cn3c(n2)sc2cc(C(=O)NCc4cccs4)ccc23)c1 | / | / | / | / | 0.2%
O=C(Nc1ccccc1C(=O)N/N=C/c1ccco1)c1ccc(F)cc1 | 13.9% | -2.1% | -1.3% | -4.0% | 8.49µM*
